Assay outcomes: PubChem BioAssay, The Scripps Research Institute Molecular Screening Center
MITF inh = MITF inhibitors, primary screen, biochemical, AlphaScreen, human; AlphaScreen MITF homodimerization, bead proximity signal; AID 1259374, 2018; Microphthalmia-associated transcription factor (Homo sapiens), O75030; inhibition, % at 2.6 µM; hit rate 0.91% among 650,000; in the data active = inhibition above about 50%
GPR151 ag = activators of human GPR151, primary screen, cell-based, PathHunter beta-arrestin, luminescence; PathHunter beta-arrestin GPR151 cells; activation, % at 11.2 µM; hit rate 1% among 650,000; in the data active = activation above about 4.9%
FBW7 activator = FBW7 E3 ligase activators, primary screen, biochemical, AlphaScreen, human. AlphaScreen FBW7–phospho-cyclin E peptide binding, activator screen. normalized activity (activation), % at 26.1 µM. hit rate 0.13% among 650,000. AID 1259310, 2017; in the data active = normalized activity above about 1.9%;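 also: purified mutant Fbw7 with reduced substrate affinity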
TEAD-YAP inh = TEAD-YAP interaction inhibition, primary screen, TEAD-YAP interaction inhibitor project, luminescence, HEK-TIYL cells | TEAD-Gal4/YAP UAS-luciferase luminescence | inhibition, % at 9.12 µM | hit rate 1.4% among 640,000; in the data active = inhibition above about 32%
Large screens that a line does not name were inactive. Most compounds without a hit are left out; they make up all but 3.5% or so of the library.

O=C(NC(=S)Nc1nc(-c2ccc(I)cc2)cs1)c1ccc(S(=O)(=O)N2CCCC2)cc1	none
CCCC(CCn1c(C)[n+](CC)c2ccc(C#N)cc21)S(=O)(=O)O (stereo not drawn)	FBW7 activator 1.9
CCCCCCN1C2=NCCCN2c2ccccc21	TEAD-YAP inh 36
O=C1OCCN1c1ccc(Nc2nccc(-c3cncc(N4CCOCC4)c3)n2)cc1	TEAD-YAP inh 39
COc1cc(OC)cc(C(=O)OCC(=O)c2ccc(OC)cc2OC)c1	none
CCN1CCN(CCCCOc2cccc3ccccc23)CC1	none
O=C(c1csc(-c2cc3ccccc3[nH]2)n1)N1CCc2ccccc21	TEAD-YAP inh 40
O=C(NCc1ccc(F)cc1)NC1CCCCC1	none
COc1ccc(C2CC(c3ccc(Cl)cc3)Nc3ncnn32)c(OC)c1OC (stereo not drawn)	none
CCOc1cccc(/C=N/NC(=O)c2cc(-c3ccco3)[nH]n2)c1O	TEAD-YAP inh 39
COc1ccc(S(=O)(=O)N2c3ccc(F)cc3CCC2C)cc1 (stereo not drawn)	TEAD-YAP inh 56
CCC(=O)NC(c1ccco1)c1cc(Cl)c2cccnc2c1O (stereo not drawn)	TEAD-YAP inh 36.9
O=C(Nc1ccc([N+](=O)[O-])cc1Br)c1ccccc1O	TEAD-YAP inh 78.1
CC(Oc1ccc(Br)cc1Cl)C(=O)Nc1ccncc1 (stereo not drawn)	TEAD-YAP inh 47.6
O=C(N/N=C/c1ccc(O)c2ncccc12)c1cccc(Br)c1	MITF inh 103, TEAD-YAP inh 38
CCn1c2ccccc2c2cc(NC(=O)C(=O)NCCCOC)ccc21	TEAD-YAP inh 40
O=C1ON=C(c2ccccc2)/C1=C\c1ccccc1OCc1ccc(Cl)cc1	MITF inh 68
O=[N+]([O-])c1ccc2nc(Sc3nnc(Cc4cccc5ccccc45)n3-c3ccccc3)sc2c1	none
COCC(=O)N1CCCc2ccc(NS(=O)(=O)c3ccc(C)c(C)c3)cc21	none
COc1ccc(C(C)NC(=O)c2ccccc2I)cc1OC (stereo not drawn)	none
CCCCCNC(=O)c1ccc(N2CCCC(C)C2)c([N+](=O)[O-])c1 (stereo not drawn)	none
Ic1ccc2c(c1)[nH]c1ccccc12	none
Clc1ccc(CSc2nnnn2-c2ccccc2)cc1	none
Cn1c(=O)c2c(nc(N3CCc4ccccc4C3)n2CC(=O)O)n(C)c1=O	none
Cc1nn(CC(=O)NCc2cccnc2)c(=O)c2cccn12	none
CCOC(=O)c1ccc(N=CC2=C(O)c3ccccc3C2=O)cc1	TEAD-YAP inh 48.4
COc1ccc(C2(C(=O)N3CCC(Nc4nc5c(c(=O)[nH]4)CCC5)CC3)CC2)cc1	FBW7 activator 1.9
O=C1NC(=Nc2ccc(O)cc2)S/C1=C/C=C/c1ccco1	TEAD-YAP inh 38
CN(C)c1ccc(Nc2nc(N)c3ccccc3n2)cc1	TEAD-YAP inh 91
Cc1ccc(C)c(Nc2cc(C)nc(-c3ccccc3O)n2)c1	TEAD-YAP inh 41
c1cnc(Nc2nc(Nc3ccc(N4CCOCC4)cc3)c3ncn(-c4ccsc4)c3n2)cn1	TEAD-YAP inh 46
C/C(=N\NC(=O)COc1ccccc1Cl)c1ccc(Br)s1	none
Nc1nc(Cl)cc(NCCN2CCOCC2)n1	none
CCC1CCC(C(=O)NC(C(=O)NCCc2ccc(S(N)(=O)=O)cc2)C(C)C)CC1 (stereo not drawn)	TEAD-YAP inh 40
CCc1ccccc1NC(=O)CSC1=C(C#N)C(c2ccc(C)o2)C2=C(CCCC2=O)N1 (stereo not drawn)	TEAD-YAP inh 55
CCOC(=O)N/N=C/c1c2ccccc2cc2ccccc12	none
N=C1C(c2nc3ccccc3s2)=C(O)CN1/N=C/c1ccc(O)c(O)c1O	MITF inh 56
COc1cccc2sc(Nc3nc(-c4ccccn4)cs3)nc12	TEAD-YAP inh 63.3
CO[C@H]1[C@@H]([C@@]2(C)O[C@@H]2CC=C(C)C)[C@]2(CC[C@H]1OC(=O)/C=C/C=C/C=C/C=C/C(=O)O)CO2	TEAD-YAP inh 45.7
COc1ccc(C2CC(c3c(C)cc(C)[nH]c3=O)=NN2c2ccccc2C)cc1 (stereo not drawn)	none
COc1cc(/C=C\C(=O)Nc2c3c(nn2-c2ccc([N+](=O)[O-])cc2)CSC3)cc(OC)c1OC	none
CC(=O)N1CCN(Cc2ccc3c(c2)CN(C(=O)Cc2cccc(F)c2)CCO3)CC1	none
CCCCNC(=O)CNC(=O)CNS(=O)(=O)c1ccc(C)cc1	none
CCCCOC(=O)CSC1=C(C#N)C(c2cccc(Cl)c2)CC(=O)N1 (stereo not drawn)	TEAD-YAP inh 45
